# Experimental data reported in paper PMC7862700, “An all-to-all approach to the identification of sequence-specific readers for epigenetic DNA modifications on cytosine”.
# Columns and labels:
# Test in all cases: DAPPL (digital affinity profiling via proximity ligation, sequencing); 10 mM Tris-HCl pH 7.5, 50 mM NaCl, 1 mM DTT, 4% glycerol, room temperature, 30 min; GST-TFs on glutathione beads, 16-mer random dsDNA library, 0.1% formaldehyde crosslink after washing; high values mean tight binding
# Conditions in all cases: protein: recombinant; tags: N-terminal GST; dsDNA, one strand shown
# FEV = target: T1, FEV (Homo sapiens, UniProt Q99581 1-238)
# T1 sequence: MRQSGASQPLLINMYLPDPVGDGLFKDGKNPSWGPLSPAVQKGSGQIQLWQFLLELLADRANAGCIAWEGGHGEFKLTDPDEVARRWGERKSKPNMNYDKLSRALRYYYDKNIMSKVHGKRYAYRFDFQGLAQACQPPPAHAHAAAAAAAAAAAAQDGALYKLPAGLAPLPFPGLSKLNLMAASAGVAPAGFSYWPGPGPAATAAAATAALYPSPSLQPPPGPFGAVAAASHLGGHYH
# Method in brief: (§1)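 GST fusions of human transcription factors were expressed in yeast and captured with glutathione beads. Once given DNA barcodes and pooled alongside a tag-only sample, they were incubated for 30 min at room temperature with 200 nmole of a random double-stranded 16-mer DNA library in Tris/NaCl/DTT/glycerol buffer, then washed, crosslinked (0.1% formaldehyde), proximity-ligated, PCR-amplified and sequenced on an Illumina NextSeq500. The binding signal of each hexamer is its read frequency for a factor divided by its frequency for the tag-only sample.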
# ETV5 = ETV5 (Homo sapiens, UniProt P41161 1-510)
# Method in brief: as §1
# SPIC = target: T2, SPIC (Homo sapiens, UniProt Q8N5J4 1-248)
# T2 sequence: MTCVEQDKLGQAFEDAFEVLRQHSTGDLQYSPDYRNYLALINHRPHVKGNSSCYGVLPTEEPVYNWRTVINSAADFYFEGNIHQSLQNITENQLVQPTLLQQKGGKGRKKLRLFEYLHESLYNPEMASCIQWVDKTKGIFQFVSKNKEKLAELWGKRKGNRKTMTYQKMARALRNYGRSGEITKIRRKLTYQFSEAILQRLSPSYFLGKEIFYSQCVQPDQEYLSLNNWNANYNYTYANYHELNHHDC
# Method in brief: as §1
# ELF4 = ELF4 (Homo sapiens, UniProt Q99607 1-663)
# Method in brief: as §1
# ELK4 = target: T3, ELK4 (Homo sapiens, UniProt P28324-2 1-405)
# T3 sequence: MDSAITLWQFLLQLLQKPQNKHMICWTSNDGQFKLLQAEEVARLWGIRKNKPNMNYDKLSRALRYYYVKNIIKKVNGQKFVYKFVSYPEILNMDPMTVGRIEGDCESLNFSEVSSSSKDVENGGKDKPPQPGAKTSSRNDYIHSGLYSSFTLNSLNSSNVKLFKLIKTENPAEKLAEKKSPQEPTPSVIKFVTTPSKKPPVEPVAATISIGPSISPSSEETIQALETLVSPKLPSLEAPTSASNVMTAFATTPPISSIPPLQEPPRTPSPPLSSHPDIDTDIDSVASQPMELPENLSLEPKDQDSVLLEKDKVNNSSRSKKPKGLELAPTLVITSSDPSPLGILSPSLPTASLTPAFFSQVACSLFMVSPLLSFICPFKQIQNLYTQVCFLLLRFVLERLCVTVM
# Method in brief: as §1
# ETV2 = target: T4, ETV2 (Homo sapiens, UniProt O00321 1-342)
# T4 sequence: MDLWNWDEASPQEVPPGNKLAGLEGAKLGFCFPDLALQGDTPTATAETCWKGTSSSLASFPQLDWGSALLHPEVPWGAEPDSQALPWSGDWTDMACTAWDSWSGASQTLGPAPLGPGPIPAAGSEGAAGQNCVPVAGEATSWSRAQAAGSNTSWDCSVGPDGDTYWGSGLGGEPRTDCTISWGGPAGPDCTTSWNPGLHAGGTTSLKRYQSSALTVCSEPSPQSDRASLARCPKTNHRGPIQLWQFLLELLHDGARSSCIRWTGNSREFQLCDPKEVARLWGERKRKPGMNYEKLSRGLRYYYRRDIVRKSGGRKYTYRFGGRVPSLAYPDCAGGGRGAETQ
# Method in brief: as §1
# ELF3 = target: T5, ELF3 (Homo sapiens, UniProt P78545 1-371)
# T5 sequence: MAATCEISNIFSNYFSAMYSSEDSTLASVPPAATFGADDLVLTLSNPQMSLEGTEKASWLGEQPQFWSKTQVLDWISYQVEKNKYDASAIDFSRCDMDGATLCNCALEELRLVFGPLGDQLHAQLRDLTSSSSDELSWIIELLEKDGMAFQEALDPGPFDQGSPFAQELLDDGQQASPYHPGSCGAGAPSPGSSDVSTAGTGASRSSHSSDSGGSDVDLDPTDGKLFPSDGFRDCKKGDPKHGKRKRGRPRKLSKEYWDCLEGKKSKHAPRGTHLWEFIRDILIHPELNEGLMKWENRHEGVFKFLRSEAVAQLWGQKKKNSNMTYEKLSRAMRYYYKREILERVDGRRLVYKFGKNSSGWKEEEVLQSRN
# Method in brief: as §1
# ETV1 = ETV1 (Homo sapiens, UniProt P50549 1-477)
# Method in brief: as §1
# ERF = target: T6, ERF (Homo sapiens, UniProt P50548 1-548)
# T6 sequence: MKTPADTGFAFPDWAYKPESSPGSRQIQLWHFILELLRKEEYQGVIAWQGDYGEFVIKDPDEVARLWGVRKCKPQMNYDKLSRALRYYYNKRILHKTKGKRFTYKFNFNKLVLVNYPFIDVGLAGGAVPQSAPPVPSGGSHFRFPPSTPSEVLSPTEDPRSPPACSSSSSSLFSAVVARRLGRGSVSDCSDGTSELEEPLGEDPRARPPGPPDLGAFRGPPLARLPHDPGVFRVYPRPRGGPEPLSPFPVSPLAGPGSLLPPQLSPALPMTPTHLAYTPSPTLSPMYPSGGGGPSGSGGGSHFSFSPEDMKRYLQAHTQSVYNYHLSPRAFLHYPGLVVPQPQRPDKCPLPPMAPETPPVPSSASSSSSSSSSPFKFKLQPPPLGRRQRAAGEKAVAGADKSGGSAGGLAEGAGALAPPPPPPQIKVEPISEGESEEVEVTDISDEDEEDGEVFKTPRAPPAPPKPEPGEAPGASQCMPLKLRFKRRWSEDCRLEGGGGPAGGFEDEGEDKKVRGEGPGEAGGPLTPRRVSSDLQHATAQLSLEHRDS
# Method in brief: as §1
# ETV3L = target: T7, ETV3L (Homo sapiens, UniProt Q6ZN32 1-361)
# T7 sequence: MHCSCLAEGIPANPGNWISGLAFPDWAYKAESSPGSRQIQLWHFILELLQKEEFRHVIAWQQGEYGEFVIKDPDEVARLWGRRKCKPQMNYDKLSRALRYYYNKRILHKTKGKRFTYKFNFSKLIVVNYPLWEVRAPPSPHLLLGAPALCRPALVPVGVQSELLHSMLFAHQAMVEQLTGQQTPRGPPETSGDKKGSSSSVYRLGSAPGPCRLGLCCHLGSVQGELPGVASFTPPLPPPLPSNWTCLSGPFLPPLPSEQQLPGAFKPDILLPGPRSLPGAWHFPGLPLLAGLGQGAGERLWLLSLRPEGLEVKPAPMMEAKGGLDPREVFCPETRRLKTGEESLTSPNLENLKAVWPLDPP
# Method in brief: as §1
# ETS2 = target: T8, ETS2 (Homo sapiens, UniProt P15036 1-469)
# T8 sequence: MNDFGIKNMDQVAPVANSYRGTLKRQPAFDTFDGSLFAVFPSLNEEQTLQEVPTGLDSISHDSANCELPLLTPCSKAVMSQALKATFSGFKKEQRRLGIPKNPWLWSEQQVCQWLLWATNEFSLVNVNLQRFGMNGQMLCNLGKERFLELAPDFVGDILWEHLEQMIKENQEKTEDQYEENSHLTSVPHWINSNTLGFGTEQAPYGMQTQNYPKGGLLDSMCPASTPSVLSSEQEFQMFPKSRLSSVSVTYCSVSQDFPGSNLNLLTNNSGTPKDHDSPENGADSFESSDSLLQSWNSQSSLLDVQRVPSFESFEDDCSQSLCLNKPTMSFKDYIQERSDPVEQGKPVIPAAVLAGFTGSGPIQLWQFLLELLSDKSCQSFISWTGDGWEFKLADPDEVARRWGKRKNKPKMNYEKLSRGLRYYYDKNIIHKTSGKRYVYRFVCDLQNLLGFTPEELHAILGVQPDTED
# Method in brief: as §1
# SPDEF = target: T9, SPDEF (Homo sapiens, UniProt O95238 1-335)
# T9 sequence: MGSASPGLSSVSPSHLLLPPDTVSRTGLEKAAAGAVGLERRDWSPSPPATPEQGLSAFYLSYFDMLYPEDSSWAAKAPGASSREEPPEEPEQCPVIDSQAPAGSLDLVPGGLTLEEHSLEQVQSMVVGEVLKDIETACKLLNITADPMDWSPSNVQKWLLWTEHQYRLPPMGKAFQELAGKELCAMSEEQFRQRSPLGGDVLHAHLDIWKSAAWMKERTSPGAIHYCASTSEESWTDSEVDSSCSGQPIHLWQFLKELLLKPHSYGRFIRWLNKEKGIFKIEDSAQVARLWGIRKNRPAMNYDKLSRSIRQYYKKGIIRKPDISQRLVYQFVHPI
# Method in brief: as §1
# ETV7 = target: T10, ETV7 (Homo sapiens, UniProt Q9Y603 1-341)
# T10 sequence: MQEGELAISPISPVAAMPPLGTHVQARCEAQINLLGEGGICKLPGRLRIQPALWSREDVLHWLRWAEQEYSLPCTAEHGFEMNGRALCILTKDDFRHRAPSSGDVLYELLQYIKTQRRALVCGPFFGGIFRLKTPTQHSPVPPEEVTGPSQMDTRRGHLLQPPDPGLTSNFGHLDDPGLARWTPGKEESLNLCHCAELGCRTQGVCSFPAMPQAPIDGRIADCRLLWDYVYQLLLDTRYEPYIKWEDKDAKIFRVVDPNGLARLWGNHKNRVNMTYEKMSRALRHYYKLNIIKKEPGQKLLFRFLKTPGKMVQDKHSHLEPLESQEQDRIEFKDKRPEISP
# Method in brief: as §1
# ELF5 = target: T11, ELF5 (Homo sapiens, UniProt Q9UKW6-2 1-255)
# T11 sequence: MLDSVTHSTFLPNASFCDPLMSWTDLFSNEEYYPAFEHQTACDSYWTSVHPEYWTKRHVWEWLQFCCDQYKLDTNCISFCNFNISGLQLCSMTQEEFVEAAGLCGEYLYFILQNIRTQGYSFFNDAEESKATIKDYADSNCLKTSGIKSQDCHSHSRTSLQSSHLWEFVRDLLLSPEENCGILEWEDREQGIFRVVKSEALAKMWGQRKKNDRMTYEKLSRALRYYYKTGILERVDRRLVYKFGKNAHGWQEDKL
# Method in brief: as §1
# ETV3 = target: T12, ETV3 (Homo sapiens, UniProt P41162-2 1-143)
# T12 sequence: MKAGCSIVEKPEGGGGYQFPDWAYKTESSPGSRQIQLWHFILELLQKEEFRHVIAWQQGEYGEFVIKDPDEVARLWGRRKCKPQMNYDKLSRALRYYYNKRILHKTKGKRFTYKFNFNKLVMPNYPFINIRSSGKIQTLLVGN
# Method in brief: as §1
# ETV6 = ETV6 (Homo sapiens, UniProt P41212 1-452)
# Method in brief: as §1
# Sequence of ELF4 (Q99607 whole entry): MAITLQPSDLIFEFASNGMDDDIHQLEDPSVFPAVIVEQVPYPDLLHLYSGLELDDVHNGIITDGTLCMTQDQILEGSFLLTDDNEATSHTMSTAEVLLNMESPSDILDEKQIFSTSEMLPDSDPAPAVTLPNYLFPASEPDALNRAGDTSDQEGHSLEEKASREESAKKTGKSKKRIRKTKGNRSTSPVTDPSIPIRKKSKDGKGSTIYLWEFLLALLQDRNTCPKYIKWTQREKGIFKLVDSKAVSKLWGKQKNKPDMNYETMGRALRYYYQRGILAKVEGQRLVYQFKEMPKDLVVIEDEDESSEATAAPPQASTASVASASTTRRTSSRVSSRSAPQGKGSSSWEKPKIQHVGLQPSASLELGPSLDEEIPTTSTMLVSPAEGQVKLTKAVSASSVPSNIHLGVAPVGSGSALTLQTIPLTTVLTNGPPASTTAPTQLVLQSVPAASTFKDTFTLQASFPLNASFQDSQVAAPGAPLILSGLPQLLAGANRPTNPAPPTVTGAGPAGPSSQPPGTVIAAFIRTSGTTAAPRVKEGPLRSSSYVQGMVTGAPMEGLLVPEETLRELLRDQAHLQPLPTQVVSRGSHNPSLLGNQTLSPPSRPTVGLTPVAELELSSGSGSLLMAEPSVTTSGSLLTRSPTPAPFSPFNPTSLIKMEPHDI
# Sequence of ETV1 (P50549 whole entry): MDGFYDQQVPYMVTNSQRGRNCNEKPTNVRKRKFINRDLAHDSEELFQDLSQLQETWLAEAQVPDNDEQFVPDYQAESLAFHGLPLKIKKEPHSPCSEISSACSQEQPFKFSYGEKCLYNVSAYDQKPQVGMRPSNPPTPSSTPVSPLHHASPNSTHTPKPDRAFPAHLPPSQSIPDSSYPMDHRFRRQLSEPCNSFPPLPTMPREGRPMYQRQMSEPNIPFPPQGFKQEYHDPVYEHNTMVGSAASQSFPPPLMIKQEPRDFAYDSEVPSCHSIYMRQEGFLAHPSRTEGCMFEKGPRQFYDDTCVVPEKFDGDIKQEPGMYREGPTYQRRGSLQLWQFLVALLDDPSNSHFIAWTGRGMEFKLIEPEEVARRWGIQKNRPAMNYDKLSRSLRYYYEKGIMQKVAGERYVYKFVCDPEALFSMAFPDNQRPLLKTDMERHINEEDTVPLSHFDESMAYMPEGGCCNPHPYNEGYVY
# Sequence of ETV5 (P41161 whole entry): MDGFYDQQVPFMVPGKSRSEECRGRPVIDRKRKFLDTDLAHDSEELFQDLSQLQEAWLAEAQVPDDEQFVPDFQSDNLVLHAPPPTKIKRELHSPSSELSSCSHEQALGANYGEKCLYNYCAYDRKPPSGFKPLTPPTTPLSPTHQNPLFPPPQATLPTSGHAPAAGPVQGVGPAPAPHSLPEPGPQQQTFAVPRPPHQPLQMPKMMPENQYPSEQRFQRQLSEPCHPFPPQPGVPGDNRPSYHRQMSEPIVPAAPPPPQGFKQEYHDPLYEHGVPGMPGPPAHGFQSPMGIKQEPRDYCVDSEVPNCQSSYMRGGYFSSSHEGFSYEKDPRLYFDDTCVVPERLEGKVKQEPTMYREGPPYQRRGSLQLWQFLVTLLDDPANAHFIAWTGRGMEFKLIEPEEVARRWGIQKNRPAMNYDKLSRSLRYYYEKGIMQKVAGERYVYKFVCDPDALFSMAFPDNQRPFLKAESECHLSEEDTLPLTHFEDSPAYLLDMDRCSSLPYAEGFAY
# Sequence of ETV6 (P41212 whole entry): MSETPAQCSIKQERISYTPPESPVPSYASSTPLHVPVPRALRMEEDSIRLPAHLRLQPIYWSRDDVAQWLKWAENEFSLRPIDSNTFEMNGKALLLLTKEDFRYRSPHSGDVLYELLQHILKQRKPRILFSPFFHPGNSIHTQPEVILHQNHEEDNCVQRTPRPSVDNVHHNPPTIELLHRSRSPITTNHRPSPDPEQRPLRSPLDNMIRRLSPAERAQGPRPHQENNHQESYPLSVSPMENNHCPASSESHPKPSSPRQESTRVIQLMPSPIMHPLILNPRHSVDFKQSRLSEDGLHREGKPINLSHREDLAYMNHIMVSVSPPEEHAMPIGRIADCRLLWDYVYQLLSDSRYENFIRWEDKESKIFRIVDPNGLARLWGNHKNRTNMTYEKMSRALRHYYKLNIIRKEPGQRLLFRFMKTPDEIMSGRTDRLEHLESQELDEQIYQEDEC
Sequence,binding signal (FEV),binding signal (ETV5),binding signal (SPIC),binding signal (ELF4),binding signal (ELK4),binding signal (ETV2),binding signal (ELF3),binding signal (ETV1),binding signal (ERF),binding signal (ETV3L),binding signal (ETS2),binding signal (SPDEF),binding signal (ETV7),binding signal (ELF5),binding signal (ETV3),binding signal (ETV6)
GCATCC,"1.73 fold enrichment (6-mer frequency, TF over GST control)","1.68 fold enrichment (6-mer frequency, TF over GST control)","1.53 fold enrichment (6-mer frequency, TF over GST control)","1.43 fold enrichment (6-mer frequency, TF over GST control)","1.28 fold enrichment (6-mer frequency, TF over GST control)","1.39 fold enrichment (6-mer frequency, TF over GST control)","1.53 fold enrichment (6-mer frequency, TF over GST control)","1.55 fold enrichment (6-mer frequency, TF over GST control)","1.43 fold enrichment (6-mer frequency, TF over GST control)","1.56 fold enrichment (6-mer frequency, TF over GST control)","1.61 fold enrichment (6-mer frequency, TF over GST control)","2.71 fold enrichment (6-mer frequency, TF over GST control)","1.43 fold enrichment (6-mer frequency, TF over GST control)","1.64 fold enrichment (6-mer frequency, TF over GST control)","1.62 fold enrichment (6-mer frequency, TF over GST control)","1.57 fold enrichment (6-mer frequency, TF over GST control)"
CTGTTG,"1.06 fold enrichment (6-mer frequency, TF over GST control)","1.03 fold enrichment (6-mer frequency, TF over GST control)","1.12 fold enrichment (6-mer frequency, TF over GST control)","1.17 fold enrichment (6-mer frequency, TF over GST control)","1.1 fold enrichment (6-mer frequency, TF over GST control)","1.13 fold enrichment (6-mer frequency, TF over GST control)","1.03 fold enrichment (6-mer frequency, TF over GST control)","1.09 fold enrichment (6-mer frequency, TF over GST control)","1.17 fold enrichment (6-mer frequency, TF over GST control)","1.07 fold enrichment (6-mer frequency, TF over GST control)","1.21 fold enrichment (6-mer frequency, TF over GST control)","1.12 fold enrichment (6-mer frequency, TF over GST control)","1.05 fold enrichment (6-mer frequency, TF over GST control)","1.09 fold enrichment (6-mer frequency, TF over GST control)","1.21 fold enrichment (6-mer frequency, TF over GST control)","1.08 fold enrichment (6-mer frequency, TF over GST control)"
